Shown are actives, neighbours in structure and some others; about 2.4% of the full set was active somewhere.
PHOSPHO1 inh: PHOSPHO1 (human) inhibition. Q8TCT1. recombinant PHOSPHO1, absorbance phosphatase assay. inhibition, % at 13.3 µM. 290,000 tested, 1.1% active. AID 1565; in the data active = inhibition above about 60%
Target sequence (Q8TCT1 whole entry, looked up): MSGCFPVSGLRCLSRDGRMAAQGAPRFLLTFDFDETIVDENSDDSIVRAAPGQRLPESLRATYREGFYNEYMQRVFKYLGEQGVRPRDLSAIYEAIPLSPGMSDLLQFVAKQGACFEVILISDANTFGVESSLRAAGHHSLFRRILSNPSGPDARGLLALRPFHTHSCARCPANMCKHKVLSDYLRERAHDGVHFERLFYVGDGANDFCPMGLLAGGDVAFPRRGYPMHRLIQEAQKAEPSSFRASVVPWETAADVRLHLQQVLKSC
PABP polyA inh: PABP-poly(A) binding inhibition | calls only at 35 µM | PABP-poly(A) RNA binding, fluorescence polarization | P11940 | 290,000 tested, 1% active;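 also: calls also rest on retests at 20 µM and on dose response follow-up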
HMGR II inh: inhibitors of class II HMG-CoA reductase from Enterococcus faecalis; purified E. faecalis HMGR, NADPH absorbance 340 nm kinetic; inhibition, % at 10 µM; 190,000 tested, 0.41% active; AID 1066;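 active = inhibition above a set limit, the median over all tested compounds plus 3 SD, cut at about 9.5% in these data; inconclusive = no clear call, values can overlap the other calls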;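 also: enzyme runs in reverse so mevalonate oxidation gives rising NADPH absorbance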
PABP1 MLLE inh: inhibitors of microRNA-mediated deadenylation, human PABP1 MLLE binding. P11940. GST-MLLE / FITC-PAM2 fluorescence polarization. inhibition, % at 20 µM. 360,000 tested, 0.36% active. AID 588489; in the data active = inhibition above about 35%, passing the limit was not always enough
eIF4H FP inh: inhibitors of RNA binding by human eIF4H | eIF4H fluorescence polarization binding assay | 290,000 tested, 0.94% active | Q15056 | inhibition, % at 35 µM;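 also: calls also rest on retests at 20 µM and on dose response follow-up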
Hits are given with their value; - = inactive; ? = inconclusive; . = no result given; + = active, no number. Unless noted, no rule for the calls is given here.

SMILES | PHOSPHO1 inh | PABP polyA inh | HMGR II inh | PABP1 MLLE inh | eIF4H FP inh
N#CC1=C(N)C(C#N)(C#N)C(c2ccc[nH]2)C2CCCC=C12 (configuration not stated) | - | ? | - | - | ?
COC(=O)CC(NC(=S)NC(=O)c1ccccc1)c1ccc(Br)cc1 (configuration not stated) | . | - | . | 46 | -
NS(=O)(=O)c1ccc(CNC(=O)/C=C/c2ccco2)cc1 | - | - | . | - | 79
CCCCC1=CC2=CC(=O)C(C)(OC(=O)CC)C(=O)C2=CN1c1ccccc1 (configuration not stated) | - | + | . | - | -
CC1=C(C(=O)O)N2C(=O)C(NC(=O)c3ccccc3Cl)C2SC1 (configuration not stated) | - | - | . | - | -
CN1C(=O)N(C)C2(c3ccccc3)Nn3c(s/c(=C/c4ccccc4F)c3=O)=NC12c1ccccc1 (configuration not stated) | - | - | - | . | -
Cc1ccc(CSc2ncnc3c2cnn3-c2ccccc2)cc1 | - | - | - | - | -
Cc1cccc(NC(=O)CCS(=O)(=O)c2ccc3c(c2)NC(=O)CS3)n1 | - | + | . | - | -
COc1ccccc1CNC(=O)c1cnccn1 | - | + | - | - | -
N#Cc1ccc(/C=C/C(=O)c2ccco2)cc1 | - | - | - | - | -
Sc1oc(-c2ccccc2)cc1C=Nc1ccccc1 | 91 | - | - | - | -
COc1ccc(S(=O)(=O)N2CC=C(C(=O)Nc3ccc(NC(C)=O)cc3)CC2)cc1 | - | - | 22 | - | -
Oc1cc(CNC2CCCCC2)c(O)cc1CNC1CCCCC1 | . | . | . | 52.6 | .
COc1cc(/C=N/n2c(-c3ccccc3)n[nH]c2=S)ccc1O | 103 | - | . | - | -
CCCCOc1ccc(C(=S)N2CCC(C(N)=O)CC2)cc1 | - | - | - | - | -
COc1ccc(Cc2nc3ccc(C(=O)N4C[C@@H](C)O[C@@H](C)C4)cc3o2)cc1OC | 64.0 | . | . | - | .
COc1ccc(-c2cc(-c3n[nH]c(=S)n3-c3cc(OC)ccc3OC)[nH]n2)cc1 | - | - | - | - | -
CCOC(=O)C1CC(c2ccc(Cl)cc2)=NNC1=O (configuration not stated) | 61 | - | - | - | -
O=C(CN1C(=O)c2ccccc2S1(=O)=O)NCCSCc1c(F)cccc1Cl | - | - | . | - | -
CC(=O)c1ccc(NC(=O)COC(=O)CCC2CCCC2)cc1 | . | . | . | - | .
Nc1ccccc1Sc1nc2ccccc2[nH]1 | - | - | - | 39 | -
COc1ccc2c(c1)CSC(c1ccccc1)C2=O (configuration not stated) | . | . | . | - | .
O=C(C/C=N\OCc1ccc([N+](=O)[O-])cc1)Nc1ccccc1 | - | - | - | - | -
CCOC(=O)c1c(C)oc2c1c(C=NCC1CCCO1)c(O)c1ccccc12 (configuration not stated) | - | - | - | - | -
COC(=O)c1ccc(CSc2nc3ccccc3c(=O)n2-c2ccc(OC)c(OC)c2)o1 | - | - | - | - | -
SMILES | PHOSPHO1 inh | PABP polyA inh | HMGR II inh | PABP1 MLLE inh | eIF4H FP inh
COc1ccc(CN2C(=O)CNC2=S)cc1 | - | - | . | - | -
Cc1cc2sc3nc(=O)n(-c4ccccc4)c(=O)n3c2cc1C | - | - | . | - | -
Cc1ccc(CNC(=O)c2ccc(CNc3c(N4CCCC4)c(=O)c3=O)cc2)cc1 | - | - | - | - | -
COc1cc(OC)c(C=NNC(=S)NC23CC4CC(CC(C4)C2)C3)c(OC)c1 | . | . | . | - | .
COC(=O)C1=C(C)NC(=O)/C1=C\c1cc(C)n(-c2ccc(F)cc2)c1C | - | - | - | - | -
O=C(NCc1ccc(F)cc1)c1ccc(CNc2c(N3CCOCC3)c(=O)c2=O)cc1 | 60.8 | - | . | - | -
Cc1ccc(S(=O)(=O)C(CCC(=O)N2CCOCC2)S(=O)(=O)c2ccc(C)cc2)cc1 | - | - | - | - | -
CCCc1c(C(=O)N/N=C/c2cccc3ccccc23)nnn1-c1nonc1N | 62 | - | . | - | -
Cc1ccc2nc3c(cc(C#N)c(=O)n3CC3CCCO3)c(=O)n2c1 (configuration not stated) | - | + | - | . | 31.9
CCOc1ccc(S(=O)(=O)N2CCN(C(=O)c3cc(C4CC4)nn3-c3ccccc3)CC2)cc1 | . | . | . | - | .
C=CCNc1nc(-c2ccc(OC)cc2OC)cs1 | 61 | - | - | - | -
CCCc1[nH]c(=O)c(C#N)c2c1CCCC2 | - | - | - | - | -
CCOC(=O)c1c(C)oc2c1c(C(c1cccnc1)N1CCN(C)CC1)c(O)c1ccccc12 (configuration not stated) | - | - | . | . | -
CC(C)=C(NC(=O)c1ccccc1Br)C(=O)NCCc1nc2ccccc2[nH]1 | - | + | . | - | 112
CCCCC1=CC2=CC(=O)C(C)(OC(=O)CC)C(=O)C2=CN1Cc1ccccc1 (configuration not stated) | - | - | . | - | -
O=C1NN(c2cccc(Br)c2)C(=O)/C1=C\c1ccc(O)cc1 | - | - | . | - | -
Cc1cccc(NC(=S)NC(=O)/C=C/c2ccco2)n1 | - | + | - | - | 56
Oc1ccc(NCc2ccccc2OCc2ccccc2)cc1 | - | + | - | - | 88
NC(=O)c1ccsc1NC(=O)CSc1nnc(NC2CC2)s1 | . | . | . | - | .
CCOc1cc(/C=N/NC(=O)C(=O)NCc2ccc3c(c2)OCO3)ccc1OCC(=O)N1CCOCC1 | - | - | . | - | -
O=S(=O)(CCSc1nc2ccccc2s1)c1nc2ccccc2s1 | 76 | - | - | - | -
CN(C)c1ccc(Cl)cc1N | - | - | - | - | 69.1
NC(N)=NC(=S)Nc1ccc(Cl)cc1 | - | - | . | 44.5 | -
COc1ccc(-c2csc(NC(=O)c3c(C)noc3C)n2)cc1OC | . | . | . | - | .
COc1ccc(-n2cc(CN3CCCC3)c(-c3cccc(F)c3)n2)cc1 | 61.1 | - | - | - | -
SMILES | PHOSPHO1 inh | PABP polyA inh | HMGR II inh | PABP1 MLLE inh | eIF4H FP inh
O=C(COC(=O)CN1C(=O)C2CCCCC2C1=O)Nc1cc(F)ccc1F (configuration not stated) | . | . | . | - | .
O=C(O)CCCN1C(=O)C(=O)/C(=C(/O)c2ccc(Cl)cc2)C1c1ccccc1 (configuration not stated) | - | - | . | 51 | -
O=C(Nc1nnc(SCC(=O)N2CCCCC2)s1)c1cccs1 | 74 | - | - | - | -
Cc1cc(C(=O)CSc2nnc(-c3ccco3)o2)c(C)n1CC1COc2ccccc2O1 (configuration not stated) | 91.0 | - | - | - | -
Cn1c(=O)c2c(nc(SCC(=O)O)n2Cc2cc3c(cc2Cl)OCO3)n(C)c1=O | 63.7 | - | - | - | -
COC(=O)c1ccc(CC(=O)c2c(C)cc(O)cc2O)o1 | - | + | - | - | 79.9
Brc1ccc(-c2nn3c(-c4ccco4)nnc3s2)o1 | 99 | + | - | - | 66
NC(=O)CSc1nc2scc(-c3ccco3)c2c(=O)n1-c1ccccc1 | - | + | - | - | 67
COCCOC(=O)C(C#N)c1nc2ccccc2nc1N1CCN(Cc2ccccc2)CC1 (configuration not stated) | - | - | - | - | -
O=C1c2ccccc2-c2cccc(C(=O)N3CCN(C(=O)c4ccccc4)CC3)c21 | 60 | - | - | - | -
COc1ccc(C2NC(=O)C(C#N)=C(S)N2c2ccc(C)cc2)cc1OC (configuration not stated) | - | - | - | - | -
CC(C)(C)c1ccc(SCCc2ccccn2)cc1 | - | - | . | - | -
N#Cc1sc2nc3c(c(-c4ccco4)c2c1N)CCCC3 | 80.8 | - | - | - | -

Bioassay records deposited in PubChem BioAssay by several laboratories.
